Structures are written as SMILES. Out of some 48,000 compounds screened, about 13,000 (27%) showed an effect of 50% or more. The list shows a part of the results.

In this experiment the test system is Wolbachia pipientis. In words: Anti-Wolbachia Cell-Based Screen. The format is functional. On the set-up: scale not given: in the data most compounds retested in dose-response had high values. Conditions: 5 µM.
`Cc1c(C)n(CC(O)CN2CCC(O)CC2)c2c(Cl)cccc12` (stereo unspecified): the “Percent Effect” value was found to be 9.661%.

With `Cc1cn[nH]c1C1COCCN1C(=O)c1cc(F)ccc1F` (stereo unspecified), the “Percent Effect” value amounted to 95.39%.

As for `O=C(O)C(F)(F)F.O=C([C@H]1CCCO1)N1CCN(CCn2cccn2)c2ncccc2C1`, the “Percent Effect” value was 108.8%.

Turning to `CNC(=O)CN1CCC(CN(C)Cc2ccncc2Cl)CC1`, the “Percent Effect” value is 104.1%.

On to `COC[C@@]12CCO[C@@H]1CCN(C(=O)COc1ccccc1OC)C2`, for which the “Percent Effect” value is 3.153%.

Consider `O=C(CC1CCCC1)N1CCC(c2nnc(-c3ccccn3)o2)CC1`, for which the “Percent Effect” value turned out to be 116.1%.

Take `CCc1ccc(CNCC2CCN(CCO)CC2)cc1`: the “Percent Effect” value is listed as -51.45%.

As to `COc1ccc(-c2noc(CCC(=O)N3CCOCC3(C)C)n2)cc1`, the “Percent Effect” value is 3.097%.

Take `CCc1noc(CN(C)C(=O)C2COc3ccccc3C2)n1` (stereo unspecified): the “Percent Effect” value is listed as 19.12%.

Take `CN(C)c1cccc(CNC(=O)Nc2ccc3[nH]nnc3c2)n1`: the “Percent Effect” value is 0.1018%.

Consider `CN1CCN(C(C)(C)CNC(=O)C2CCCN2S(C)(=O)=O)CC1` (stereo unspecified), for which the “Percent Effect” value was found to be 10.51%.

For `CCCS(=O)(=O)N1CCN(c2cc(-n3cnc(C)c3C)nc(C)n2)CC1`, the “Percent Effect” value was 2.706%.

`CN(C)C(=O)CO[C@H]1COCCN(C2CCOCC2)C1`: the “Percent Effect” value is -5.811%.

On to `CCn1c(C)cc(C(=O)N2CCCC(n3nc(C)nc3C)C2)c1C` (stereo unspecified), for which the “Percent Effect” value was -3.865%.

Turning to `COCC(=O)N(Cc1cccc(C)c1)Cc1ccccc1OC`, the “Percent Effect” value was -10.99%.

`COc1ccc(CN(CC2CCCO2)C(=O)CN2CCCCC2=O)cc1` (stereo unspecified): the “Percent Effect” value worked out at 3.552%.

As for `CN1CCN(c2ccc3ccc(C(=O)N4CCCO4)cn23)CC1.O=C(O)C(F)(F)F`, the “Percent Effect” value is 0.4274%.

`CCS(=O)(=O)N1C[C@@H](c2nnc(C)o2)C[C@H]2OCC[C@H]21`: the “Percent Effect” value is 1.952%.

As to `O=C(c1cscn1)N1CCCC(n2cncn2)C1` (stereo unspecified), the “Percent Effect” value is given as 88.79%.

As to `CC(=O)N1CCC2(CC1)CN(C(C)=O)CC21CCNC1=O` (stereo unspecified), the “Percent Effect” value is -37.65%.

As to `OCC1(O)CCN(Cc2ccc(-c3cc[nH]n3)s2)CC1`, the “Percent Effect” value is given as -3.236%.

`Cc1ncc(-c2ccnc(SCCN(C)C)n2)c(-c2ccco2)n1`: the “Percent Effect” value was found to be 91.76%.

`CCC(=O)N1CCC2(CC1)CN(CCO)Cc1ccccc12.O=C(O)C(F)(F)F`: the “Percent Effect” value is reported as 102.3%.

As to `Cc1csc(N2CCCN(C(=O)C(C)n3ccnc3)CC2)n1` (stereo unspecified), the “Percent Effect” value is listed as -4.315%.

Turning to `CCCN(Cc1ccccc1O)C(=O)Nc1cnn(CCOC)c1`, the “Percent Effect” value is reported as -1.283%.

For `CC(CC(=O)Nc1ncn(CC(=O)N2CCCCCC2)n1)C1CC1` (stereo unspecified), the “Percent Effect” value was 14.79%.

Take `CN(Cc1cc[nH]n1)C(=O)c1cccc(CCC(C)(C)O)c1`: the “Percent Effect” value is on record as -7.029%.

Consider `CN1CC(=O)N(c2cccc(F)c2)CC12CCN(Cc1ccncc1)C2.O=C(O)C(F)(F)F.O=C(O)C(F)(F)F` (stereo unspecified), for which the “Percent Effect” value is -24.86%.

Regarding `O=C(c1ccc(-c2ccccc2)[nH]c1=O)N1CCCn2ncnc21`, the “Percent Effect” value is 1.123%.

Regarding `CC1CN(Cc2noc(C3CC3)n2)CCN1Cc1nccn1C` (stereo unspecified), the “Percent Effect” value was -7.382%.

Take `CN(C)C(=O)NC1COC2(CCN(Cc3ccc(Cl)c(F)c3)CC2)C1.O=C(O)C(F)(F)F` (stereo unspecified): the “Percent Effect” value is listed as 5.668%.

Take `CO[C@@H]1CCN(Cc2ccoc2)[C@H]1Cc1ccccc1.O=C(O)C(F)(F)F`: the “Percent Effect” value is 118.7%.

For `CCCc1cc(=O)[nH]c(-c2cccc(CN3CCN4CCCC4C3)c2)n1` (stereo unspecified), the “Percent Effect” value is on record as -7.506%.

As to `CCC(NS(=O)(=O)c1ccc(C(=O)NC2CC2)cc1)c1cnn(C)c1` (stereo unspecified), the “Percent Effect” value worked out at 100.7%.

For the compound `CC(NC(=O)NCCCN1CCCCCC1)c1nncn1C` (stereo unspecified), the “Percent Effect” value is -1.343%.

On to `Cc1n[nH]c(C)c1-c1nccnc1CC1CCN(C(C)C)CC1`, for which the “Percent Effect” value is 127%.

`CN(Cc1noc(C2CC2)n1)C1CCCN(c2cccnn2)C1` (stereo unspecified): the “Percent Effect” value is 100.2%.

Regarding `COCCN(C(=O)c1ccc(OC)cc1)c1ccc(C#N)cc1`, the “Percent Effect” value came out at 3.07%.

Regarding `COC(=O)CCC(=O)NC1CCCc2cc(OC(F)F)ccc21` (stereo unspecified), the “Percent Effect” value is given as 7.111%.

With `Cl.Cl.c1c(CN2CCCCC2)nc2n1CCNC2`, the “Percent Effect” value stood at 4.844%.

For the compound `CCc1nnc(CN2CCC3(CC2)Nc2ccccc2NC3=O)o1`, the “Percent Effect” value was 8.139%.

On to `COc1ccc(C(=O)N2CCC(Oc3ccccc3C)(C(=O)O)CC2)o1`, for which the “Percent Effect” value is recorded as -4.68%.

For `COC(=O)c1cccc(C(=O)N(C)Cc2cccc(O)c2)c1`, the “Percent Effect” value is recorded as 112.7%.

For `COc1cc(C(=O)NCCc2ccc(Cl)cc2)on1`, the “Percent Effect” value is reported as -4.303%.

With `CC(=O)N1N=C(c2cccs2)OC1C(=O)NCc1ccc(C)o1` (stereo unspecified), the “Percent Effect” value came to 124.5%.

As to `Cc1cccc(N2CCC3(CCCN3Cc3cnn(C)c3C)CC2)n1`, the “Percent Effect” value was 9.163%.

`CN(CCc1ccccn1)C1CCCN(Cc2noc(C3CC3)n2)C1` (stereo unspecified): the “Percent Effect” value was found to be 103.4%.

Regarding `CN1Cc2c(C(=O)NC3CCCCC3)ncn2-c2ccccc2S1(=O)=O.O=C(O)C(F)(F)F`, the “Percent Effect” value was 115.3%.

Regarding `CN(C(=O)COC1CCCCC1)C1CCN(CC2CCOC2)CC1` (stereo unspecified), the “Percent Effect” value was determined as -5.016%.

Take `Cc1ccc2c(c1)OC(C)CN2C(=O)CCc1cscn1` (stereo unspecified): the “Percent Effect” value is given as -1.954%.

Regarding `O=C(CCn1cncn1)N1CCC2(CC1)[C@H](O)C[C@@H]2OCCO`, the “Percent Effect” value came out at -12.21%.
